The results in this text go back to PubChem BioAssay (NCATS).

Assay [1] has as its target Thioredoxin reductase 1, cytoplasmic (Rattus norvegicus) (UniProt O89049). Kind of assay: qHTS Assay for Substrates of Mammalian Selenoprotein Thioredoxin Reductase 1 (TrxR1) (AID 488772).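 Also: NADPH fluorescence in the first read after selenite addition and not the 8 min delta; a drop in NADPH fluorescence below the no-compound background marks a TrxR1 substrate.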 As to conditions: purified TrxR1, NADPH consumption substrate assay; series mostly up to 57.1 µM. A digest of the protocol: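 Quantitative HTS in Tris-HCl buffer at pH 7.5 with EDTA and Tween-20, using rat TrxR1, 400 uM NADPH and 400 uM selenite (final). A fall in initial NADPH fluorescence relative to background marked substrate behaviour.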
For orientation: In qHTS, concentration-response curves come from the screen itself.

For assay [2], the target named is Flap endonuclease 1 (Homo sapiens) (UniProt P39748). As to the kind of experiment: qHTS Validation Assay for the Inhibitors of Human Flap endonuclease 1 (FEN1) (AID 488816). Also: potency is read from the fitted curve at half-maximal effect. The settings on record: FEN1 nuclease activity, fluorogenic DNA substrate; series mostly up to 57.1 µM. A digest of the protocol: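 Human FEN1 (10 nM) preincubated 15 min at room temperature with compounds, then flap DNA substrate added at 50 nM final. Fluorescence read at 0 and 15 min; concentration-response fitted with four-parameter Hill equation.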
Flap endonuclease 1 (Homo sapiens), sequence (P39748 whole entry, looked up): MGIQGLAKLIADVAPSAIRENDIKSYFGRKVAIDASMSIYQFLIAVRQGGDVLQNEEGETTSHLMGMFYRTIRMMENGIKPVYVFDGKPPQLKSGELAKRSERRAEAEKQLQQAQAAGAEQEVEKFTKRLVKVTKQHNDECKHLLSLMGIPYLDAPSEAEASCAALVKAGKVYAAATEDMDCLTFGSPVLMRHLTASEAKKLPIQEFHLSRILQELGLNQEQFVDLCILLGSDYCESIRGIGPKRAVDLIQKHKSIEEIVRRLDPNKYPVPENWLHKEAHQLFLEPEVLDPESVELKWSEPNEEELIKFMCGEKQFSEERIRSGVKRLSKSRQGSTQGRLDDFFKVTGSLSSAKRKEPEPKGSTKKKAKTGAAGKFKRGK

Assay [3] concerns the target M-phase phosphoprotein 8 (Homo sapiens) (UniProt Q99549). As to the kind of experiment: qHTS Validation Assay for Inhibitors for MPP8 Chromodomain Interactions with Methylated Histone Tails (AID 488949). Also: nearly all actives have a fitted effect of over 55% in size. Also: potency is read from the fitted curve at half-maximal effect. The settings on record: AlphaScreen MPP8 binding to H3K9me3 peptide; series mostly up to 57.1 µM. A digest of the protocol: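 AlphaScreen proximity signal from streptavidin donor and Ni-chelate acceptor beads (10 ug/mL each) reported binding of MPP8 to trimethyl-K9 H3(1-18) peptide, both at 50 nM. The complex formed 30 min before a 30 min compound exposure at room temperature, in PBS pH 7.4.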

The target in assay [4] is Methanococcus maripaludis chaperonin (MmCpn) (UniProt Q6LX38). Kind of assay: High-Throughput Screening for Modulators of Cytosolic Chaperonin Activity: MmCpn Primary Screen (AID 488978).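 Also: 50 nM MmCpn enzyme hydrolysing 30 µM ATP at 37 °C.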 The settings on record: Purified MmCpn ATPase activity, ADP HTRF detection, 10 min; series mostly up to 76.9 µM. A digest of the protocol:
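ATPase activity of 50 nM MmCpn was assayed with 30 uM ATP, 10 minutes at 37C, after a 5 min compound preincubation at room temperature. ADP production was read as HTRF emission at 590 and 665 nm.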

Assay [5] concerns the target Transient receptor potential cation channel subfamily V member 1 (Homo sapiens) (UniProt Q8NER1). Kind of assay: HTS Assay for Compounds that Act as Enhancers of the Vanilloid Receptor 1 (AID 488979). As to conditions: TRPV1-expressing cells, enhancer of channel activity; series mostly up to 41.7 µM. A digest of the protocol:
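TRPV1 cells loaded with Fluo-8 calcium dye; compound added and Ca2+ signal (ex 480/em 520 nm) followed 3 min, then capsaicin at EC20 added and read 2 more min to detect enhancement.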

The target in assay [6] is Thioredoxin reductase 1, cytoplasmic (Rattus norvegicus) (UniProt O89049). Kind of assay: qHTS Assay for Inhibitors of Mammalian Selenoprotein Thioredoxin Reductase 1 (TrxR1) (AID 488773). Also: nearly all actives have a fitted effect of over 40% in size. Also: potency is read from the fitted curve at half-maximal effect. As to conditions: purified TrxR1 enzyme activity; Potency: inhibition; series mostly up to 57.1 µM. A digest of the protocol: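 Steps: enzyme (90 nM) plus NADPH (400 uM final), 5 min at ~22 deg C; compound added, 15 min; selenite (400 uM final) added; fluorescence followed for 8 min. Concentration-response curves derived from the normalized delta values.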
Thioredoxin reductase 1, cytoplasmic (Rattus norvegicus), sequence (O89049 whole entry, looked up): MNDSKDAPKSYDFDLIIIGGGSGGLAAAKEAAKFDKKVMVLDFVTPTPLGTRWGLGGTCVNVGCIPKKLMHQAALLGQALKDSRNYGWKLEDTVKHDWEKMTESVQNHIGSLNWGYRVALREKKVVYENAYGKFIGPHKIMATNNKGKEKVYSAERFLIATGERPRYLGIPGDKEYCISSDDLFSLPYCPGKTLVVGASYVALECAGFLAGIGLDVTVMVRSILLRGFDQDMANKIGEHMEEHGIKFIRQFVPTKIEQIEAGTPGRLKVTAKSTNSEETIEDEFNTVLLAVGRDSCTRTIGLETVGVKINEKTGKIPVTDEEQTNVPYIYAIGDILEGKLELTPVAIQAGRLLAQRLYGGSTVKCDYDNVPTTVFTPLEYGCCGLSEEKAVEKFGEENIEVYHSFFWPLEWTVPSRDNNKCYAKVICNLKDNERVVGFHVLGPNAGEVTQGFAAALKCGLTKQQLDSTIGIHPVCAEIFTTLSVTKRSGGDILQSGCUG

The target of assay [7] is Chromobox protein homolog 1 (Homo sapiens) (UniProt P83916). As to the kind of experiment: qHTS Validation Assay for Inhibitors of HP1-beta Chromodomain Interactions with Methylated Histone Tails (AID 488953). Also: nearly all actives have a fitted effect of over 50% in size. Also: potency is read from the fitted curve at half-maximal effect. As to conditions: HP1-beta chromodomain / methylated histone peptide binding assay; series mostly up to 114 µM. A digest of the protocol:
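Measured as loss of AlphaScreen luminescence from streptavidin donor and nickel acceptor beads (10 ug/mL final) bridging HP1-beta and biotin-H3(1-18)K9me3, each 50 nM. Compounds met the preassembled complex for 30 min at RT.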

Assay [8] addresses Thyrotropin receptor (Homo sapiens) (UniProt P16473). As to the kind of experiment: qHTS Assay for Antagonists of the Thyroid Stimulating Hormone Receptor (AID 488980). The settings on record: TSHR-expressing cells, cAMP antagonist read-out; series mostly up to 57.5 µM. A digest of the protocol: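 Inhibition of cAMP raised by EC80 TSH (4 nM final) was read by HTRF, with lysate cAMP competing against cAMP-d2 for cryptate antibody after 30 min at room temperature. The cells were transfected HEK293 held in phosphodiesterase inhibitor RO 20-1724 at 70 uM.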

Values joined by “and” are separate entries in the source; they are usually repeats but may differ in a detail not shown here. Equal entries are not always repeated. Inconclusive results are not listed. Where a structure was tested more than once in an assay, its records may differ in their call. Active and inactive are the calls of the source. Calls follow the shape of the dose curve; as a rule, active = well fitted curve in the direction sought with a large enough effect; inconclusive = small, poorly fitted or top-dose-only effect, or another doubt; inactive = no such curve, though single readings can be large; an effect the other way counts as inactive or inconclusive.

Transient receptor potential cation channel subfamily V member 1 (Homo sapiens), sequence (Q8NER1 whole entry, looked up): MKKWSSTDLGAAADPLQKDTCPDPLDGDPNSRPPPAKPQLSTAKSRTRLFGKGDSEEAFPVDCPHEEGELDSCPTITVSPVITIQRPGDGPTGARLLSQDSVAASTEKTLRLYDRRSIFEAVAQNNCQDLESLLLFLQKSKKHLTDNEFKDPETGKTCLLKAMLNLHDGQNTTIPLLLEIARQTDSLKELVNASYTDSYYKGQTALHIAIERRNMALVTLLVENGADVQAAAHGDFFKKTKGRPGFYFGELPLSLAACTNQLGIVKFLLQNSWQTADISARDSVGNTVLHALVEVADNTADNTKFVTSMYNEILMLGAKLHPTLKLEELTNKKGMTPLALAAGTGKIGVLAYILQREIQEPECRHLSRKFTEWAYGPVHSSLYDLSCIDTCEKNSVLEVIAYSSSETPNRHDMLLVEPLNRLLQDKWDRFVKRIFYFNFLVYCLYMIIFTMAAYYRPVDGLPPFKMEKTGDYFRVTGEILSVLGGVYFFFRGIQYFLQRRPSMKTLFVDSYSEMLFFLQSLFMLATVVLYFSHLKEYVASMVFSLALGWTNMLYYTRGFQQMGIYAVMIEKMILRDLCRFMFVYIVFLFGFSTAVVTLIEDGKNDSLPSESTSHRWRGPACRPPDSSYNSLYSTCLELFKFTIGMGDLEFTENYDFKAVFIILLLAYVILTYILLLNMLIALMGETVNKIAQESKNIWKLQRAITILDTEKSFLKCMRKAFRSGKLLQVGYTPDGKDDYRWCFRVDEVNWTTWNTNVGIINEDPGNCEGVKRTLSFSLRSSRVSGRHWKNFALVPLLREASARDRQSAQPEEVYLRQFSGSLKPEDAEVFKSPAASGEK
Thyrotropin receptor (Homo sapiens), sequence (P16473 whole entry, looked up): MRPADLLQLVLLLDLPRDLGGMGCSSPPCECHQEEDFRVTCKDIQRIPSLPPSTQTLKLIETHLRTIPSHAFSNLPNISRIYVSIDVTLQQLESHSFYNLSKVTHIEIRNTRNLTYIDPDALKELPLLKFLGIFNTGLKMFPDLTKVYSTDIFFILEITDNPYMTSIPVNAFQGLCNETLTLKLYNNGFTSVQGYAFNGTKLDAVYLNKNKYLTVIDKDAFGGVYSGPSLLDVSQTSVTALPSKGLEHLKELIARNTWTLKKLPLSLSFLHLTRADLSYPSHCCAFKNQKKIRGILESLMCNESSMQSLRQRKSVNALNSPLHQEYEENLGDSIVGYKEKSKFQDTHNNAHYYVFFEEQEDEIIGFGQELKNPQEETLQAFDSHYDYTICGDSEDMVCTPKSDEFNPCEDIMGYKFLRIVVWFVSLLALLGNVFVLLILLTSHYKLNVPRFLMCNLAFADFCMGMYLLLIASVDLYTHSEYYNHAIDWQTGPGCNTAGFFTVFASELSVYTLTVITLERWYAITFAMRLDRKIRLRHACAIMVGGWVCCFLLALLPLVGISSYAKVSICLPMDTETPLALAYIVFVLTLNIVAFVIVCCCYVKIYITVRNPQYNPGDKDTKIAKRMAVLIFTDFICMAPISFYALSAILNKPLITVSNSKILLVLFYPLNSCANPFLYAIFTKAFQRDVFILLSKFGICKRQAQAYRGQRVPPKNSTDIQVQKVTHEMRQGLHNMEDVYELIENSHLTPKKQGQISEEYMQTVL
Methanococcus maripaludis chaperonin (MmCpn), sequence (Q6LX38 1-543): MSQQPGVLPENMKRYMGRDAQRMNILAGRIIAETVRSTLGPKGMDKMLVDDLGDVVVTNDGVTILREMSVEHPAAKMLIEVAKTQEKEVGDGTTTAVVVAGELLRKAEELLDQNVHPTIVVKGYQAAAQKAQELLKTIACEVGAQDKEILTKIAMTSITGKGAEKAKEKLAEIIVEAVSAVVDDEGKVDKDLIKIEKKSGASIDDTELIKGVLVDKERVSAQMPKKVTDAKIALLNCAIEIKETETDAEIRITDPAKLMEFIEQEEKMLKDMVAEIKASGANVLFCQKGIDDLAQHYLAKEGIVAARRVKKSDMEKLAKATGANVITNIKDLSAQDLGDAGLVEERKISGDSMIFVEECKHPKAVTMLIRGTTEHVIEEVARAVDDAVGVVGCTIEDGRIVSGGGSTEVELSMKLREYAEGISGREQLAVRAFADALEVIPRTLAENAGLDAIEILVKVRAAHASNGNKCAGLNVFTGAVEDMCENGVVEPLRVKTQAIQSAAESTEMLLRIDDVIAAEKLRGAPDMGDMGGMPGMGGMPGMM
Chromobox protein homolog 1 (Homo sapiens), sequence (P83916 whole entry, looked up): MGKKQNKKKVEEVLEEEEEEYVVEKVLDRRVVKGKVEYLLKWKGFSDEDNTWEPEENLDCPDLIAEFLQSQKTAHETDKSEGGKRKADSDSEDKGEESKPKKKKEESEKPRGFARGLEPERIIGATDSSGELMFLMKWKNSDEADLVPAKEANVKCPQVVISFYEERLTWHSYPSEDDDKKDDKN
M-phase phosphoprotein 8 (Homo sapiens), sequence (Q99549 whole entry, looked up): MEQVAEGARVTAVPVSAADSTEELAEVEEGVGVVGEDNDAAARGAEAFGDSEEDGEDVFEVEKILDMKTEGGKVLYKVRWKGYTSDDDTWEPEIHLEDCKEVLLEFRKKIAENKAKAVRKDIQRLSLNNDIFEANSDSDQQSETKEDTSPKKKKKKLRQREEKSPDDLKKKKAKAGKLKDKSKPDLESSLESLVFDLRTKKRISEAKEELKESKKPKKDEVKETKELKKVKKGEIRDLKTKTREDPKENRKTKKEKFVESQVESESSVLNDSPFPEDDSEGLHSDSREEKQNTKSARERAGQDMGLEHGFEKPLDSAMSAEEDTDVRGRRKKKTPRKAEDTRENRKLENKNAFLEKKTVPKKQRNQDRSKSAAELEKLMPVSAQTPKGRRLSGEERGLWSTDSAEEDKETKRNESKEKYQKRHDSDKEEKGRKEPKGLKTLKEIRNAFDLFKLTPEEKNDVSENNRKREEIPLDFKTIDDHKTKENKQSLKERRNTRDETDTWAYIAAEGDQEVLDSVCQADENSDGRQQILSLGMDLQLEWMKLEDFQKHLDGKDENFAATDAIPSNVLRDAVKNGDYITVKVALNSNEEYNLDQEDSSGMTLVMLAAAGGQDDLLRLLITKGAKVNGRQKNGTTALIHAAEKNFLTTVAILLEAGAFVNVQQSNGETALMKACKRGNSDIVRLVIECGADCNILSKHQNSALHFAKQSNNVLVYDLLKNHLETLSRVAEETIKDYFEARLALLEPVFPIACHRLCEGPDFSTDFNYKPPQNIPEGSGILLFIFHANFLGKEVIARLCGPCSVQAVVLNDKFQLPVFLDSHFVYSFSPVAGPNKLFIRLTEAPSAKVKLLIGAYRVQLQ

On to `CCCN(CCC)[C@@H]1CCc2cccc(O)c2C1`, for which the outcome in assay [1], in assay [4] and in assay [5] was inactive. The Potency entry in assay [2] and in assay [3] was “inactive” each time.
Take `C=CCN(C1=NCCN1)c1c(Cl)cccc1Cl`: the molecule was called inactive in assay [1] and in assay [4]. Moreover, the Potency entry in assay [6], in assay [2], in assay [3] and in assay [7] was “inactive” each time.
With `Oc1ccc2c3c1O[C@H]1c4[nH]c5ccccc5c4C[C@@]4(O)C(C2)N(CC2CC2)CCC314` (stereo partly specified), the result in assay [1], in assay [4] and in assay [8] was inactive. Further, the Potency result in assay [6], in assay [2] and in assay [7] was “inactive” each time.
For `CN1CC[C@@]2(C)c3cc(OC(=O)Nc4ccccc4)ccc3N(C)[C@@H]12`, the molecule was called inactive in assay [1] and in assay [4]. Also, the Potency entry in assay [6], in assay [2] and in assay [3] was “inactive” each time.
In the case of `O=[N+]([O-])/C=C/c1ccc2c(c1)OCO2`, the values for the Potency in assay [6] and in assay [7] were 7.52 µM (active) and 14.1 µM (active), respectively. Moreover, in assay [2], the Potency entry is “inactive”. In assay [4], the result was inactive.
In the case of `COc1ccc2c(c1O)-c1cccc3c1[C@@H](C2)N(C)CC3`, the outcome in assay [1] and in assay [4] was inactive. Further, in assay [2], the Potency entry was “inactive”.
For the molecule `C=CCN1CC[C@]23c4c5ccc(O)c4O[C@H]2/C(=N/NC(=O)c2ccccc2)CC[C@@]3(O)[C@H]1C5`, the result in assay [1], in assay [4], in assay [5] and in assay [8] was inactive. In addition, the Potency result in assay [2], in assay [3] and in assay [7] was “inactive” throughout.
For the molecule `CCCN1CCc2cc(O)cc3c2[C@H]1Cc1ccc(O)c(O)c1-3`, the molecule was classed as inactive in assay [1] and in assay [4]. Further, the Potency in assay [7] is 1.34 µM (active).
Take `COc1ccc2c(c1OC)C(=O)OC2C1c2cc3c(cc2CCN1C)OCO3` (stereo unspecified): in assay [5], the outcome was inactive.
Regarding `CC(=O)OCC1=C(C(=O)O)N2C(=O)[C@@H](NC(=O)CCC[C@@H](N)C(=O)O)[C@H]2SC1`, the outcome in assay [1] and in assay [4] was inactive. For the same molecule, the Potency entry in assay [2] and in assay [3] was “inactive” in each case.
Consider `CCCC[N+]1(C)C2CC(OC(=O)[C@H](CO)c3ccccc3)CC1C1OC12` (stereo partly specified), for which the outcome in assay [1] and in assay [4] was inactive. Further, the Potency result in assay [2], in assay [3] and in assay [7] was “inactive” each time.
As to `CCNC(=O)[C@H]1O[C@@H](n2cnc3c(N)ncnc32)[C@H](O)[C@@H]1O`, the molecule was called inactive in assay [1] and in assay [4]. In addition, the Potency result in assay [6] and in assay [2] was “inactive” throughout.
Consider `COc1ccc2c(c1)/C(=C/c1cnc[nH]1)C(=O)N2`, for which the result in assay [1], in assay [4], in assay [5] and in assay [8] was inactive. The Potency entry in assay [2] and in assay [7] was “inactive” in each case. Further, in assay [3], the Potency was 44.7 µM (active) and inactive.
For the molecule `C[C@H](N)Cc1cccc(C(F)(F)F)c1`, the molecule was classed as inactive in assay [1] and in assay [4]. Moreover, the Potency entry in assay [2] and in assay [3] was “inactive” throughout.
Consider `C[C@@H]1O[C@@H](O[C@H]2C[C@@H](O)[C@]3(CO)[C@@H]4C(CC[C@]3(O)C2)[C@@]2(O)CC[C@H]([C@@H]3COC(=O)C3)[C@@]2(C)C[C@H]4O)[C@H](O)[C@H](O)[C@H]1O` (stereo partly specified), for which the molecule was classed as inactive in assay [1] and in assay [4]. Besides, the Potency result in assay [6], in assay [2] and in assay [7] was “inactive” throughout.
For `CCCN1CCc2cccc3c2[C@H]1Cc1ccc(O)c(O)c1-3`, the call in assay [1] and in assay [4] was inactive. The Potency in assay [7] was 70.8 µM (active).
For the molecule `O=c1c2ccccc2[se]n1-c1ccccc1`, the molecule was classed as inactive in assay [1], in assay [4] and in assay [8]. In addition, the Potency entry in assay [6] and in assay [2] was “inactive” each time. For the same molecule, the Potency was 5.01 µM (active) and 2.99 µM (active) in assay [3]; 25.1 µM (active) in assay [7].
As to `CC(C)[C@@]1(NC(=O)[C@@H]2C[C@@H]3c4cccc5[nH]cc(c45)C[C@H]3N(C)C2)O[C@@]2(O)[C@@H]3CCCN3C(=O)[C@H](Cc3ccccc3)N2C1=O`, the call in assay [1] and in assay [4] was inactive. The Potency result in assay [2] is “inactive”.
Regarding `CN1CCc2cc(O)cc3c2[C@H]1Cc1ccc(O)c(O)c1-3`, the molecule was called inactive in assay [1] and in assay [4]. Besides, the Potency in assay [2] is 3.77 µM (active); in assay [7], 1.34 µM (active).
